Assay [1] is described as follows: qHTS assay to identify aromatase inhibitors - cell viability counter screen (AID 743084).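 Further: cells stimulated with testosterone during compound exposure; nearly all actives have a fitted effect of over 55% in size.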 Further: potency means the concentration at half of the fitted maximal effect.
Assay [2] can be described thus: qHTS assay to identify small molecule that activate the aryl hydrocarbon receptor (AhR) signaling pathway - cell viability counter screen (AID 743086). Further: nearly all actives have a fitted effect of over 45% in size. Further: potency means the concentration at half of the fitted maximal effect. The essentials:
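HepG2-AhR-luc (HG2L7.5c1) cells, 4000/well, were preincubated 5 h at 37C, exposed to compound in qHTS format for 24 hr at 37C, then given CellTiter-Fluor for 30 min; viability was read as fluorescence in the reporter wells.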

Assay [3] in a line: qHTS assay for small molecule agonists of the antioxidant response element (ARE) signaling pathway - cell viability counter screen (AID 743203; calls by dose curve; further: nearly all actives have a fitted effect of over 55% in size; further: potency means the concentration at half of the fitted maximal effect). In short, it runs like this:
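ARE-bla HepG2 cells were plated, rested 5 h at 37C/5% CO2, then exposed to compounds in DMSO for 16 h. Viability was read as CellTiter-Glo luminescence after 30 min at room temperature, in the same wells as the ARE screen.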

A short description of assay [4]: qHTS assay for small molecule activators of the heat shock response signaling pathway - cell viability counter screen (AID 743209). Further: nearly all actives have a fitted effect of over 50% in size. Further: potency means the concentration at half of the fitted maximal effect. The essentials: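 HSE-bla HeLa cells plated overnight, then exposed to Tox21 compounds (23 nL in DMSO) for 5 h at 37 C. After the bla reporter read, CellTiter-Glo was added in the same wells and luminescence read after 30 min at room temperature.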

The nature of assay [5]: qHTS assay to identify small molecule antagonists of the farnesoid-X-receptor (FXR) signaling pathway - cell viability counter screen (AID 743221; active means well fitted cell-killing curve with a large enough effect in the repeat runs, not every such curve was filed as active; further: nearly all actives have a fitted effect of over 50% in size; further: potency means the concentration at half of the fitted maximal effect). The essentials: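 HEK 293T FXR-bla cells, 5 h pre-incubation; compound + CDCA 50 uM final, 16 h, 37 C; beta-lactamase FRET read first, then CellTiter-Glo luminescence, 30 min RT.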
The nature of assay [6]: qHTS assay to identify small molecule antagonists of the peroxisome proliferator-activated receptor gamma (PPARg) signaling pathway - cell viability counter screen (AID 743194). Further: nearly all actives have a fitted effect of over 55% in size. Further: potency means the concentration at half of the fitted maximal effect. The essentials:
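PPARg-UAS-bla HEK293H cells were plated, rested 5 h at 37 C, then treated with compounds plus rosiglitazone (50 nM final) for 17 h at 37 C; viability was then read by CellTiter-Glo luminescence after 30 min at room temperature.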

Assay [7] can be described thus: qHTS assay to identify small molecule agonists of the peroxisome proliferator-activated receptor delta (PPARd) signaling pathway - cell viability counter screen (AID 743211). Further: nearly all actives have a fitted effect of over 55% in size. Further: potency means the concentration at half of the fitted maximal effect. The essentials: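 Read-out: CellTiter-Glo luminescence, 30 min RT, measured in the same wells as the beta-lactamase reporter. Cells: GeneBLAzer PPAR delta UAS-bla HEK293H, 3000 cells/well, compound exposure 17 h at 37C.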

A short description of assay [8]: qHTS assay to identify small molecule antagonists of the peroxisome proliferator-activated receptor delta (PPARd) signaling pathway - cell viability counter screen (AID 743213). Further: nearly all actives have a fitted effect of over 50% in size. Further: potency means the concentration at half of the fitted maximal effect. In short, it runs like this:
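HEK293H cells with the PPARd UAS-bla reporter, co-treated 17 h at 37 C with compounds and L165041 (300 nM final), were lysed with CellTiter-Glo. Luminescence indicated viable cell content.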

A short description of assay [9]: qHTS assay to identify small molecule agonists of the farnesoid-X-receptor (FXR) signaling pathway - cell viability counter screen (AID 743218). Further: nearly all actives have a fitted effect of over 45% in size. Further: potency means the concentration at half of the fitted maximal effect. The essentials:
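FXR-UAS-bla HEK 293T cells exposed to compounds for 16 h at 37C. Cytotoxicity read in the same wells by CellTiter-Glo luminescence after 30 min at room temperature, following the beta-lactamase FRET read.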

Assay [10] deals with Peroxisome proliferator-activated receptor gamma (Homo sapiens) (UniProt P37231). As to the kind of experiment: qHTS assay to identify small molecule agonists of the peroxisome proliferator-activated receptor gamma (PPARg) signaling pathway (AID 743094; active means well fitted activation curve with a large enough effect in the signal ratio in the repeat runs, not every such curve was filed as active; the % refers to the signal ratio). In short, it runs like this: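 GeneBLAzer PPARg UAS-bla HEK293H cells were plated, rested 5 h, then exposed to compounds for 17 h at 37C. Beta-lactamase activity was read by LiveBLAzer B/G FRET substrate fluorescence after 1 h at room temperature.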
Peroxisome proliferator-activated receptor gamma (Homo sapiens), sequence (P37231 whole entry, looked up): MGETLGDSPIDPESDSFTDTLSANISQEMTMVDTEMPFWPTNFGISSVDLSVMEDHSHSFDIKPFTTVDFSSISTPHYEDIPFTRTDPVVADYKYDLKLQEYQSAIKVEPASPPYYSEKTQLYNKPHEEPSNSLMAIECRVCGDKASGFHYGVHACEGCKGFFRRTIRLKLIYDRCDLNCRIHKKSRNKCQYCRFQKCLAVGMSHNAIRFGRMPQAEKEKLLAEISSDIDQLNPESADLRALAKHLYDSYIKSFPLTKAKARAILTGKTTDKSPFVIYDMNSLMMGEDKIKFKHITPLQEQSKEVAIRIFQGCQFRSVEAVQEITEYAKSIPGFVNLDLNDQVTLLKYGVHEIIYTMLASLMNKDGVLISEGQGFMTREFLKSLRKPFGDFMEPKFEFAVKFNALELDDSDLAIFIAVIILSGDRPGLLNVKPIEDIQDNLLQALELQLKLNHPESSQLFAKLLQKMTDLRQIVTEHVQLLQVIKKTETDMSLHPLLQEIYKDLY

The target in assay [11] is Vitamin D3 receptor (Homo sapiens) (UniProt P11473). As to the kind of experiment: qHTS assay to identify small molecule agonists of the vitamin D receptor (VDR) signaling pathway (AID 743222; calls by dose curve). The essentials:
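VDR-bla cells plated 4 h at 37 C, then exposed to compounds for 16 h at 37 C. Beta-lactamase reporter activity measured by fluorescence after 2 h room-temperature loading with LiveBLAzer B/G FRET substrate.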

Assay [12] has as its target Aryl hydrocarbon receptor (Homo sapiens) (UniProt P35869). As to the kind of experiment: qHTS assay to identify small molecule that activate the aryl hydrocarbon receptor (AhR) signaling pathway (AID 743085).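 Further: HG2L7.5c1 human HepG2 liver cells with stably integrated DRE-driven firefly reporter; series mostly up to about 70 µM; nearly all actives have a fitted effect of over 15% in size.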 The essentials: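 Luminescence read-out: ONE-Glo reagent, 30 min at room temperature, in HG2L7.5c1 HepG2 reporter cells treated 24 h at 37C. Viability was measured beforehand by CellTiter-Fluor fluorescence after 30 min at 37C.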

The target in assay [13] is Peroxisome proliferator-activated receptor gamma (Homo sapiens) (UniProt P37231). As to the kind of experiment: qHTS assay to identify small molecule antagonists of the peroxisome proliferator-activated receptor gamma (PPARg) signaling pathway (AID 743191; calls by dose curve; further: series mostly up to about 63 µM; nearly all actives have a fitted effect of over 30% in size). In short, it runs like this:
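GeneBLAzer PPARg UAS-bla HEK293H cells carrying a UAS-driven beta-lactamase reporter were plated at 3000 cells/well, preincubated 5 h at 37C, then given compound for 17 h at 37C; LiveBLAzer B/G FRET substrate was read after 1 h at room temperature.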

Assay [14] in a line: qHTS assay for small molecule activators of the heat shock response signaling pathway (AID 743210; active means well fitted activation curve with a large enough effect in the signal ratio in the repeat runs, with a control signal flat, not every such curve was filed as active; the % refers to the signal ratio;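 further: HeLa cells with beta-lactamase reporter driven by heat shock elements; series mostly up to about 63 µM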). In short, it runs like this: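 Reporter gene assay: HeLa cells stably bearing an HSE-bla construct, compound treatment 5 h at 37 C, LiveBLAzer substrate 2.5 h at RT, fluorescence intensity.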
Assay [15] concerns the target Peroxisome proliferator-activated receptor delta (Homo sapiens) (UniProt Q03181). As to the kind of experiment: qHTS assay to identify small molecule antagonists of the peroxisome proliferator-activated receptor delta (PPARd) signaling pathway (AID 743215; active means well fitted inhibition curve with a large enough effect in the signal ratio in the repeat runs, not every such curve was filed as active; the % refers to the signal ratio;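 further: cells stimulated with agonist L165041 at 300 nM final during compound exposure; series mostly up to about 62 µM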). The essentials:
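PPARd-bla HEK293H cells (UAS-bla reporter) preincubated 5 h, then given compound plus 300 nM final L165041 agonist for 17 h at 37 C. Beta-lactamase activity read by LiveBLAzer B/G FRET substrate fluorescence after 2 h at room temperature.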

For assay [16], the target named is Bile acid receptor (Homo sapiens) (UniProt Q96RI1). As to the kind of experiment: qHTS assay to identify small molecule agonists of the farnesoid-X-receptor (FXR) signaling pathway (AID 743220; active means well fitted activation curve with a large enough effect in the signal ratio in the repeat runs, not every such curve was filed as active; the % refers to the signal ratio). The essentials:
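Beta-lactamase reporter under UAS control in GeneBLAzer FXR HEK 293T cells (5000/well) measured with LiveBLAzer FRET substrate after 2 h at room temperature. Compound exposure lasted 16 h at 37C.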

Assay [17] has as its target Vitamin D3 receptor (Homo sapiens) (UniProt P11473). Description: qHTS assay to identify small molecule antagonists of the vitamin D receptor (VDR) signaling pathway (AID 743223; active means well fitted inhibition curve with a large enough effect in the signal ratio in the repeat runs, not every such curve was filed as active; the % refers to the signal ratio). In short, it runs like this:
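Beta-lactamase reporter read-out: FRET substrate fluorescence after 2 h at room temperature, following 16 h exposure of VDR-bla cells to test compound plus 3 nM (final) 1alpha,25-dihydroxyvitamin D3 agonist at 37C.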

Assay [18] deals with Peroxisome proliferator-activated receptor delta (Homo sapiens) (UniProt Q03181). As to the kind of experiment: qHTS assay to identify small molecule agonists of the peroxisome proliferator-activated receptor delta (PPARd) signaling pathway (AID 743212; calls by dose curve). In short, it runs like this: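 A PPARd-bla HEK293H line with beta-lactamase under an Upstream Activator Sequence is treated with compounds at 37 C. Substrate loading for 2 h at room temperature precedes the fluorescence measurement.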
Peroxisome proliferator-activated receptor delta (Homo sapiens), sequence (Q03181 whole entry, looked up): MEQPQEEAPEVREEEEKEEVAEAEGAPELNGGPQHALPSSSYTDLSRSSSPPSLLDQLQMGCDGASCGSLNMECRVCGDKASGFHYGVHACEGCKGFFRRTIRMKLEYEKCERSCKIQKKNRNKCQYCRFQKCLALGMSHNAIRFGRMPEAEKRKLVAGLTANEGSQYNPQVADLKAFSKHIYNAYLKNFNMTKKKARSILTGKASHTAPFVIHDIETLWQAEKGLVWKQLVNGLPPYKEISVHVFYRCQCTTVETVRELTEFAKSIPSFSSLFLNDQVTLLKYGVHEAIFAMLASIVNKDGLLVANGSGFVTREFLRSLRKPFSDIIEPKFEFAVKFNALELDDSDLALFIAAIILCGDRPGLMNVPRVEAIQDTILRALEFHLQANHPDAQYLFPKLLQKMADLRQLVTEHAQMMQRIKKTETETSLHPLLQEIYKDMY

Assay [19] addresses Bile acid receptor (Homo sapiens) (UniProt Q96RI1). Description: qHTS assay to identify small molecule antagonists of the farnesoid-X-receptor (FXR) signaling pathway (AID 743217; active means well fitted inhibition curve with a large enough effect in the signal ratio in the repeat runs, not every such curve was filed as active; the % refers to the signal ratio; further: potency means the concentration at half of the fitted maximal effect). The essentials: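 FXR-UAS-bla HEK 293T cells (beta-lactamase reporter) given compound plus chenodeoxycholic acid (50 uM final), 16 h at 37C. LiveBLAzer B/G FRET substrate added for 2 h at room temperature; fluorescence read.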

Assay [20] in a line: qHTS assay for small molecule agonists of the antioxidant response element (ARE) signaling pathway (AID 743202; active means well fitted activation curve with a large enough effect in the signal ratio in the repeat runs, not every such curve was filed as active; the % refers to the signal ratio; further: potency means the concentration at half of the fitted maximal effect). In short, it runs like this:
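Compounds delivered in DMSO to ARE-bla HepG2 cells (2,000 cells/well, pre-incubated 5 h) and left 16 h at 37 C. LiveBLAzer B/G FRET substrate then added for 2 h at RT before fluorescence reading.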

Records with an inconclusive call do not appear. Activity calls are given as the source filed them. Unless noted, the call rests on the fitted dose curve; in most records, active means well fitted curve in the direction sought with a large enough effect in the repeat runs; inconclusive means weak or mixed curves; inactive means no such curve, though single readings can be large; an effect the other way counts as inactive or inconclusive.

Aryl hydrocarbon receptor (Homo sapiens), sequence (P35869 whole entry, looked up): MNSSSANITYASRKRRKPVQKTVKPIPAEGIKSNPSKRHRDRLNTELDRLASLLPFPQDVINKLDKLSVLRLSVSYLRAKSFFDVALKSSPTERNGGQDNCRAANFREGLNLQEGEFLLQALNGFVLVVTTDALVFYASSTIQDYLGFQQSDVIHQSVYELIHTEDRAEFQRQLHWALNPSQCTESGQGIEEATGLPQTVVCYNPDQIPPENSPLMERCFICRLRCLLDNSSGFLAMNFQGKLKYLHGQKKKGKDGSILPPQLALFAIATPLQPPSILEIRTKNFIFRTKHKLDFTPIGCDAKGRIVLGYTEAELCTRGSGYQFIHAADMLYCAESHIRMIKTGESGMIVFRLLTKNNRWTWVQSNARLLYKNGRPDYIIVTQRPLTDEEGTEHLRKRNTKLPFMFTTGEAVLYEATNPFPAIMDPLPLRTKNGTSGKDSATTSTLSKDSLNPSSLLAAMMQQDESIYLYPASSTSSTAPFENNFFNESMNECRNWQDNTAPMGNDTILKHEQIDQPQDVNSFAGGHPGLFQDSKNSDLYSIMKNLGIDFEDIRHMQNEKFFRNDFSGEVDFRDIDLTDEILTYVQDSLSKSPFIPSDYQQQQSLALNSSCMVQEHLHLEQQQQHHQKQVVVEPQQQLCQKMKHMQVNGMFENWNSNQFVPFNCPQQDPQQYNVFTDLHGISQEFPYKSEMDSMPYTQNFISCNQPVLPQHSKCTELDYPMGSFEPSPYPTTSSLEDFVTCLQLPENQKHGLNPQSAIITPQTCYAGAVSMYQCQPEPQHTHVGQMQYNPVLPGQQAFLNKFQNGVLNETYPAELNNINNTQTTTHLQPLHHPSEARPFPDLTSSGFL
Vitamin D3 receptor (Homo sapiens), sequence (P11473 whole entry, looked up): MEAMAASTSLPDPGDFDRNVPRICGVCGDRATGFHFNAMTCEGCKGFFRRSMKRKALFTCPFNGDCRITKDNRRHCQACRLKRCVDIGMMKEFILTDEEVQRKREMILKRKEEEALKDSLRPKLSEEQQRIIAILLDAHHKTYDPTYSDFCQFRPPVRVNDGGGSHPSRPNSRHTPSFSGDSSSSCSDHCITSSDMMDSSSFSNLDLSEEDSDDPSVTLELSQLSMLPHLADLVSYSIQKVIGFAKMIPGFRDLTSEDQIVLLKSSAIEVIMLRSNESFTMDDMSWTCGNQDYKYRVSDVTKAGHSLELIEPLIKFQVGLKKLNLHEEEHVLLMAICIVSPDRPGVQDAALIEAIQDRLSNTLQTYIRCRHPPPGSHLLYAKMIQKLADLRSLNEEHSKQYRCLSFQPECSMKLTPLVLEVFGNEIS
Bile acid receptor (Homo sapiens), sequence (Q96RI1 whole entry, looked up): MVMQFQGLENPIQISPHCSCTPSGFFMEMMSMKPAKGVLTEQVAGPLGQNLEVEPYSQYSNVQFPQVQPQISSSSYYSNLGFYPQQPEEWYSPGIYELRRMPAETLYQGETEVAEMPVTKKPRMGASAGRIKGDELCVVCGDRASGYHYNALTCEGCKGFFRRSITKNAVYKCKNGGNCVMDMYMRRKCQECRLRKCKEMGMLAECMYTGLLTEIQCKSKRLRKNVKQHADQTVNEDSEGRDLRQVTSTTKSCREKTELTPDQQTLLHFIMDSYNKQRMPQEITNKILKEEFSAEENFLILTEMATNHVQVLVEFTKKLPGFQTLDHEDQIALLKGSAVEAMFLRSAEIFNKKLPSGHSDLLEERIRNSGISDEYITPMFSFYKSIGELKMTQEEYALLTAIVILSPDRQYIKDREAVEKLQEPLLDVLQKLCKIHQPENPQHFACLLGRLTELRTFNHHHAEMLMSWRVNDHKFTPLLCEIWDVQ

In the case of `CC(C)OC(=O)c1cc(C(=O)OC(C)C)cc([N+](=O)[O-])c1`, the Potency entry in assay [1], in [2], in assay [3], in assay [4] and in assay [5] was “inactive” in each case.

In the case of `CN1[C@@H]2CC[C@H]1CC(OC(=O)C(CO)c1ccccc1)C2` (stereo partly drawn), the Potency entry in assay [1], in assay [6], in assay [4], in assay [7], in [8] and in assay [5] was “inactive” each time.

In the case of `CN1[C@@H]2CC[C@@H]1CC(OC(=O)C(CO)c1ccccc1)C2` (stereo partly drawn), the Potency result in assay [1], in assay [2], in [6], in assay [4], in [7] and in assay [8] was “inactive” throughout. Further, the Potency entry in [9] and in [5] was “inactive” throughout.

For `C=CC(=C)CCC=C(C)C`, the Potency entry in assay [1], in assay [10], in assay [6], in assay [3], in assay [4] and in assay [9] was “inactive” in each case. Also, the Potency result in assay [5] and in [11] was “inactive” throughout.

With `CC(C(O)c1ccccc1)N(C)CCOC(c1ccccc1)c1ccccc1` (stereo not drawn), the Potency result in assay [12], in assay [2], in [13], in assay [6], in [14] and in [15] was “inactive” throughout. In addition, the Potency result in [16], in [11] and in [17] was “inactive” throughout. For the same molecule, the Potency in assay [7] is 29.8 µM (active); in [8], 33.5 µM (active); in assay [9], 15 µM (active).

Turning to `N#CSCSc1nc2ccccc2s1`, the Potency in assay [1] was 27.3 µM (active); in [6] it was 7.76 µM (active); in assay [3] it was 30.6 µM (active); in assay [8], 4.9 µM (active). Further, the Potency entry in assay [2] and in [9] was “inactive” throughout.

On to `CC(NCCC(c1ccccc1)c1ccccc1)c1ccccc1` (stereo not drawn), for which the Potency entry in assay [12], in assay [10], in assay [16], in assay [5] and in assay [11] was “inactive” in each case. For the same molecule, the Potency is 26.6 µM (active) in [2]; 23.7 µM (active) in [6]; 33.5 µM (active) in [3]; 29.8 µM (active) in [7]; 8.41 µM (active) in [8].

On to `C[C@]12CC[C@H]3C(=CCc4cc(O)ccc43)[C@@H]1CCC2=O`, for which the Potency entry in assay [1], in assay [2], in [10], in assay [6], in assay [3] and in [14] was “inactive” throughout. The Potency result in assay [7], in assay [15], in [9], in assay [16], in [5] and in assay [11] was “inactive” throughout. Besides, the call in assay [18] was inactive.

Take `Nc1cc(Cl)c([N+](=O)[O-])cc1O`: the Potency in assay [1] is 30.4 µM (active). For the same molecule, the Potency entry in [6], in assay [3], in [4], in assay [14], in [7] and in assay [8] was “inactive” in each case. Moreover, the Potency entry in assay [15], in assay [19], in [9], in [5], in [11] and in assay [17] was “inactive” in each case. Also, in assay [18], the molecule was classed as inactive.

As for `CCN(CC)CCOC(=O)C1(C2CCCCC2)CCCCC1`, the Potency result in assay [12], in assay [2], in [10], in assay [13], in assay [6] and in assay [20] was “inactive” throughout. The Potency entry in [3], in assay [4], in assay [14], in assay [8], in [5] and in assay [11] was “inactive” throughout. Further, the Potency result in [17] was “inactive”. In addition, the call in assay [18] was inactive.

For the molecule `C/C=C/C(=O)Oc1c(CCCCCC(C)C)cc([N+](=O)[O-])cc1[N+](=O)[O-]`, the Potency in [1] is 21.7 µM (active); in [6] it was 6.16 µM (active); in assay [3], 8.63 µM (active); in assay [4], 24.5 µM (active); in [8], 24.5 µM (active); in assay [19], 24.5 µM (active). For the same molecule, in assay [5], the Potency is 43.6 µM (active).

In the case of `CCCOc1sc(C(=O)N2CCC(c3cc(CN)ccc3F)CC2)c(C)c1Br`, the Potency in assay [1] was 44.5 µM (active); in assay [6], 17.9 µM (active); in [3], 17.7 µM (active); in assay [4], 40 µM (active); in assay [7] it was 15.9 µM (active); in assay [8], 17.9 µM (active). Also, the Potency in assay [5] is 50.4 µM (active).

On to `C=C1C(C)(C)[C@@]2(Cl)C(Cl)[C@]1(Cl)C(Cl)(Cl)C2(Cl)Cl` (stereo partly drawn), for which the Potency entry in [12], in assay [2], in assay [10], in [8] and in assay [11] was “inactive” each time. Further, the results for the Potency in [20] and in assay [7] were 7.56 µM (active) and 38.2 µM (active), respectively.

`O=C(c1ccccc1)c1cc(Cl)ccc1O`: the Potency result in assay [1], in assay [2], in assay [10], in assay [13], in [6] and in [3] was “inactive” each time. In addition, the Potency result in assay [4], in assay [14], in [7], in assay [8], in assay [19] and in assay [9] was “inactive” in each case. For the same molecule, the Potency entry in assay [16], in [5] and in assay [11] was “inactive” each time.

`CCNc1nc(NC(C)CC)nc(OC)n1` (stereo not drawn): the Potency entry in assay [1], in assay [2], in assay [10], in assay [13], in assay [6] and in assay [3] was “inactive” throughout. Further, the Potency result in assay [7], in [9], in [16], in assay [5], in [11] and in assay [17] was “inactive” in each case. The call in assay [18] was inactive.

Turning to `O=C(NO)c1ccccc1`, the Potency entry in assay [12], in assay [4] and in [14] was “inactive” in each case.
